Compound activity: PubChem, National Center for Advancing Translational Sciences (NCATS)
Pf Dd2 growth: blocks in vitro growth of P. falciparum Dd2. P. falciparum Dd2 growth, SYBR Green, 72 h. Potency, µM (highest dose often 28.9 µM), for inactives: at the highest dose activity, negative = inhibition, most hits filed as inhibitors. 120,000 compounds, 4.3% hits. AID 1347417; active = well fitted inhibition curve with a large enough effect;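 also: plate controls were DMSO vehicle for no effect and reference drug for full effect; nearly all actives have a fitted effect of over 65% in size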
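Readout: SYBR Green fluorescence, 485 nm excitation, 535 nm emission, after ~16 h lysis at 37C. Before that, Dd2-infected red cells (2.5% hematocrit) grew 72 h with compound, 29 uM top final concentration.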
* hit, by the source's call; i = inactive; [ ] = dose if it differs, or a comment. The entries come from a sample that favours hits as a whole. Potency is read from the fitted curve at half-maximal effect.

SMILES | Pf Dd2 growth
CN1CCC(N[C@H]2[C@H](O)[C@H](O)C[C@@H]2c2ccc(N3CCOCC3)nc2)CC1 | 20%[44.1 µM]
CC(C)(C)OC(=O)N1CCC(c2c(C(=O)N3CCN(C4CCCCC4)CC3)cnn2-c2cccc(Cl)c2)CC1 | 10µM*
O=C1NCCCCCCN[C@H]2C[C@H](C(=O)N3CCc4ccccc4C3)C[C@@H]12 | 6.3µM*
O=C1NCC(=O)N2CCN(C(=O)Nc3ccccc3Oc3ccccc3)CC12 (stereo not drawn) | -9%
Cc1ccc(F)cc1S(=O)(=O)N1CCN(C2CCN(CCC(C)C)C2=O)CC1 (stereo not drawn) | -22%
O=C(CCCc1ccccc1)N1CCn2c(nnc2[C@@H]2C[C@@H](O)CN2Cc2ccccc2)C1 | -5%
O=c1cc(-c2cccnc2)oc2c(-c3cccc(F)c3)nccc12 | -3%[44.1 µM]
Cc1ccccc1N1Cc2c(NCc3ccccn3)ncnc2N(C)CC1=O | -11%
Cc1nnnn1-c1cccc(C(=O)Nc2ccc3c(c2)C(=O)N2CCC[C@H]2C(=O)N3)c1 | -3%
Cc1cc(C(=O)N2CCc3c(nc(-c4ccc(F)cc4)[nH]c3=O)C2)nn1C | -8%
O=C(C1CC(=O)N(c2n[nH]c3ccccc23)C1)N1CCSCC1 (stereo not drawn) | -9%
CN(C(=O)CN1C(=O)C(c2ccccc2)=NC12CCCC2)c1ccccc1 | i
CN(C)c1nc(-c2ccccc2)nc2c1CCN(C(=O)C1CCOC1)C2 (stereo not drawn) | -16%
Cc1cccc([C@H]2C[C@@H](O)[C@@H](O)[C@@H]2NC(=O)c2ccccc2)c1 | -7%[44.1 µM]
c1ccc(-c2[nH]ncc2CN2CCCC(N3CCN(c4ccccc4)CC3)C2)cc1 (stereo not drawn) | -3%
COc1ccc(-n2c(C)nnc2SCc2nc(-c3ccc(OC)c(OC)c3)no2)cc1 | -3%
O=C(Nc1ccc(C(F)(F)F)cc1)c1cc(S(=O)(=O)NC2CCCCCC2)ccc1F | 5.6µM*
CC(=O)NCCC(=O)N1Cc2ccccc2CC2(CCN(CC3CCNC3)C2)C1 (stereo not drawn) | -12%
CN(C)Cc1cc(C[C@@H]2C[C@H](N(C)C)C2(C)C)no1 | i
Cc1cc(SCC(=O)Nc2ccc(Cl)cc2)nc2ccccc12 | i
CCn1cc(S(=O)(=O)N[C@@H]2CCOC[C@H]2O)c(C)n1 | 4%
O=[S+]1([O-])NC2(CCN(Cc3cccc4ccccc34)CC2)CNc2ccccc21 | -12%
O=[N+]([O-])c1cnc(N2CC3CCC(C2)N3CC(F)(F)F)nc1 | -2%
Cc1c(CCNC(=O)Cc2ccccc2)sc2nc(-c3ccc(F)cc3)nn12 | i
Cc1noc(-c2cn(C3CCN(C(=O)c4ccc(F)cc4)C3)nn2)n1 (stereo not drawn) | i
SMILES | Pf Dd2 growth
C=CCNC(=O)CCc1c(C)nn(-c2ccccc2)c1Oc1ccccc1 | -22%
Cc1ccccc1NC(=O)c1ccc2c(c1)c(C)c(C)n2Cc1ccccc1 | -3%
Clc1ccccc1Nc1cnc2ccc(N3CCOCC3)nn12 | -14%[44.1 µM]
CNC(=O)[C@@H](c1ccccc1)N1CCC[C@H]1C(=O)NCc1ccncc1 | 12%[44.1 µM]
CCOC(=O)c1c(NC(=O)CSc2cn(CCNC(=O)c3ccc(OC)cc3)c3ccccc23)sc2c1CCC2 | 13µM*
Cc1cc(C(=O)N2CCC3(CC2)N=C(CC(C)C)NC3=O)c(C)o1 | -13%
c1cncc(COc2cc3c(cn2)NCCN(CC2CCCCC2)C3)c1 | -15%[44.1 µM]
COc1cccc(CCC(=O)N2CCC3(CC2)NC(=O)N(c2ccccc2)N3)c1 | -11%
Cc1ccc(Cn2c(SCc3ccc(C(=O)NC4CCCC4)cc3)nc3ccncc32)cc1 | 11µM*
Cc1ccc(C(C)NC(=O)CN2C(=O)NC3(CCCCC3)C2=O)cc1 (stereo not drawn) | -22%
COCc1cc(C[C@@H]2C[C@H](NC(=O)COc3ccccc3)C2(C)C)no1 | -13%[44.1 µM]
Cc1cc(Cl)ccc1NC(=O)N1C[C@@H](F)C[C@H]1C(=O)N1CCc2ccccc2C1 | -16%
Cc1cccc(CCNC(=O)C2CCCN(S(=O)(=O)c3ccc4c(c3)oc(=O)n4C)C2)c1 (stereo not drawn) | -21%
CC(C)NC(=O)N[C@H]1CCN2C(=O)c3cc(-c4ccsc4)ccc3NC(=O)[C@@H]2C1 | 13µM*
CN1c2cc(C(=O)N3CCN(c4ccccc4Cl)CC3)ccc2C(=O)N2CCCCC21 (stereo not drawn) | 6.3µM*
Cc1noc(C)c1S(=O)(=O)N1CCC2(C1)C(=O)Nc1ccccc12 (stereo not drawn) | 16%
CCc1cccc(C)c1NC(=O)Nc1csc2c1CCCC2 | 42%[5.79 µM]
CSc1nc(Nc2ccc(C)cc2C)cc(-c2ccccc2)n1 | -28%
Cc1cc(Nc2cccc(C(F)(F)F)c2)nc2ccc(NC(=O)Cc3ccc(Cl)cc3)cc12 | 11µM*
COc1ccc(Nc2nc3c(S(=O)(=O)c4ccc(C)cc4)nnn3c3ccsc23)cc1Cl | i
COc1ccc(-c2nc3ccccc3n3c(-c4cccc(C)c4)c4c(=O)n(C)c(=O)n(C)c4c23)cc1OC | 11µM*
Cc1ccsc1C(=O)N1CCC2(CC1)NC(=O)N(c1cccc(Cl)c1)N2 | i
CN1CCC2(CC1)CN(C(=O)c1cncc(Br)c1)Cc1ccccc1O2 | -3%
COc1ccc(CNC(=O)C[C@@H]2O[C@H](CNC(=O)NC(C)C)[C@@H](O)[C@H]2O)cc1 | -9%[44.1 µM]
Cc1cn2nc(C(=O)N3CCC(NC(=O)c4cccc(C#N)c4)CC3)cc2c(=O)[nH]1 | 2.8µM*
SMILES | Pf Dd2 growth
COc1ccccc1N1CCN(C(CNC(=O)C(=O)NCc2cccnc2)c2cccnc2)CC1 (stereo not drawn) | -4%
O=C(CSCc1ccc(F)cc1)N1CCN(c2ccccc2F)CC1 | 68%
CC1CCN(C(=O)c2ccccc2OCC2CCCN(C3CCC3)C2)CC1 (stereo not drawn) | -2%
Cc1cccc(OCC(=O)N2CC(c3nnc(C(C)C)o3)C3(CCOCC3)C2)c1 (stereo not drawn) | 8%
CC(C)(CC(=O)O)CC(=O)N1Cc2[nH]cnc2C[C@H]1C(=O)NC1CCCCC1 | -13%[44.1 µM]
O=C(NCc1ccc(Cl)cc1)c1cc(S(=O)(=O)N2CCCCC2)c[nH]1 | 11µM*
CNC(=O)N1CCC(Cc2noc(C3CCOCC3)n2)C1 (stereo not drawn) | 2%
Cc1nnc(-c2cc(-c3ccc(CO)cc3)ccn2)n1Cc1ccncc1 | i
COc1ccc(C(=O)N2C(C(=O)N3CCOCC3)COC23CCN(C(=O)C2CCC2)CC3)cc1 (stereo not drawn) | -10%
COCCN(CCOC)CC[C@@H]1CC[C@H](O)[C@@H](C(=O)NCc2ccc(OC)cc2)O1 | -21%[44.1 µM]
Cc1cccc(Nc2c3c(nc4nncn24)CCC3)c1 | 44%
COc1ccc(Cl)cc1-c1ccc2c(c1)C(=O)N1CCN(C(=O)c3ccccc3)C[C@@H]1C(=O)N2 | i
CC[C@@H]1[C@@H](NC(=O)CCCn2nnc(-c3ccc(F)cc3)n2)[C@@H]2CCO[C@H]12 | -13%
Cn1cccc1CN1CCC(n2cc[nH]c2=O)CC1 | -1%[44.1 µM]
COc1ccc(C(=O)NCCc2noc(-c3ccncc3)n2)cn1 | 2.5µM*
Cc1ccc(-c2nnc(C3CN(C(=O)c4cnccn4)CC34CCOCC4)o2)cc1 (stereo not drawn) | -8%
CCn1cc(C(=O)N2CCN(c3cc(C)ccc3C)CC2)c(=O)c2cc(S(=O)(=O)N3CCOCC3)ccc21 | -6%
CCOC(=O)C1CCCN(c2nc3c(S(=O)(=O)c4ccc(CC)cc4)nnn3c3ccc(Cl)cc23)C1 (stereo not drawn) | -30%
CN1CCN(c2ccc(-c3noc([C@@H]4CCCN4Cc4ccccc4)n3)cn2)CC1 | 7.9µM*
